High-throughput results from PubChem.
ELG1 repair inh – blocks ELG1-dependent DNA repair in HEK293T cells. HEK293T ELG1-luciferase reporter, luminescence, 16 h; DNA damage induced by 5-fluorouridine. Potency, µM (doses to about 46.1 µM), inactives show at the highest dose activity change, negative = inhibition, most hits filed as inhibitors. hit rate 2.3% among 330,000. AID 504467; note: % is set by controls: 0 for no effect and ±100 for the full control effect; nearly all actives have a fitted effect of over 55% in size
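HEK293T cells expressing luciferase-tagged ELG1 (2,000/well) received 5-Fluorouridine plus compound or DMSO for 16 hr at 37 °C. Luciferase was read by ONE-Glo luminescence after 30 min at room temperature.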
A549 tox – counter-screen for Nrf2 inhibitors: cytotoxicity in A549 cells; A549 ARE-Fluc cells, CellTiter-Fluor viability, 18-24 h; Potency, µM (highest dose often 46 µM), for the others: at the highest dose activity change, negative = cytotoxicity, most hits filed as inhibitors; hit rate 0.16% among 390,000; note: % is set by controls: 0 for no effect and ±100 for the full control effect
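A549 ARE-Fluc cells in 5% FBS OPTI-MEM, 5000 cells/well, rested 2 h then exposed to compounds in concentration-response for 18-24 h at 37 °C. Viability by CellTiter-Fluor fluorescence (Ex 405/Em 525) after 30 min; luciferase luminescence (BugLite, 15 min, RT) read afterwards.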
Nrf2 inh – blocks Nrf2 signaling; hit rate 2.1% among 360,000; Potency, µM (titrated, usually from 46 µM), without a hit: top-dose activity change, negative = inhibition, most hits filed as inhibitors; AID 504444; A549 ARE-Fluc reporter, luciferase luminescence, 18-24 h; note: % is set by controls: 0 for no effect and ±100 for the full control effect; nearly all actives have a fitted effect of over 60% in size
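A549 ARE_Fluc cells (5000/well, 5% FBS OPTI-MEM) pre-incubated 2 h, then treated with compounds 18-24 h at 37C/5% CO2 in concentration-response. CellTiter-Fluor viability read first; BugLite luciferase luminescence after 15 min at room temperature gives Nrf2 activity.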
Nrf2 ARE act – Nrf2 pathway activation. hit rate 0.31% among 410,000. AREc32 ARE-luciferase reporter (MCF7-derived line), luminescence, 24 h. Potency, µM (highest dose often 46.1 µM), without a hit: at the highest dose activation, most hits filed as activators; note: % of control where 0% means no effect; nearly all actives have a fitted effect of over 65% in size
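For detection, Steady-Glo was added and plates sat 30 min at RT; before that, AREc32_Fluc cells grown overnight in OPTI-MEM/5% FBS had been treated with 23 nL compound for 24 hr at 37 deg C.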
* marks the source's active call; other numbers are inactive results; ? = inconclusive; · = no result shown; [ ] = remark or other dose. An excerpt weighted towards active compounds, which were near 3.7% of everything screened. Calls come from the whole dose curve; as a rule, active = well fitted curve in the direction sought with a large enough effect; inconclusive = small, poorly fitted or top-dose-only effect, or another doubt; inactive = no such curve, though single readings can be large; an effect the other way counts as inactive or inconclusive. Potency is the fitted concentration of half-maximal effect.

SMILES | ELG1 repair inh | A549 tox | Nrf2 inh | Nrf2 ARE act
CN(C)S(=O)(=O)N(CC(=O)Nc1ccc2ccccc2c1)c1ccccc1 | 23µM* | -9% | · | 0%
COc1ccc(Cl)cc1NC(=O)CN1CCC(n2nnc3ccccc32)CC1 | 7.3µM* | -9% | -3% | -1%
COc1ccc(C(=O)NCCCNC(=O)c2cccnc2)cc1OC | 4% | 1% | 10µM* | 0%
Nc1[nH]n2c(=O)c3c(nc2c1N=Nc1ccccc1)CCCC3 | ? | 13µM* | · | 0%
COc1cc(NC(=O)C2(C)CCCN2C)cc(OC)c1OC (stereo not drawn) | · | · | · | 1%
N#C/C(=C\c1ccccc1[N+](=O)[O-])c1nc(C2CC2)cs1 | ? | -4% | ? | 10µM*
CCOc1ccc(NC(=O)CSc2nc3c([nH]c4ccccc43)c(=O)n2-c2cc(C)cc(C)c2)cc1 | · | -8% | · | 0%
Cc1occc1C(=O)N/N=C/C(Br)=C/c1ccccc1 | ? | -16% | ? | 16µM*
COc1cccc(C(c2nnnn2Cc2ccco2)N2CCN(c3cccc(C)c3C)CC2)c1OC (stereo not drawn) | ? | 1% | 23µM* | 0%
COc1ccc(S(=O)(=O)NC(=O)C2(C)CCN2C(=O)CCC2CCCC2)cc1OC (stereo not drawn) | · | · | · | 0%
CN(Cc1ccccc1)Cc1nc2c(c(=O)n(C)c(=O)n2C)n1Cc1ccccc1Cl | 15µM* | -1% | 4% | 0%
O=c1c2ccccc2oc2cc(Br)ccc12 | · | 2% | ? | ?
Cc1ccc(S(=O)(=O)/N=C2\C=C(Nc3cccc(C(=O)O)c3)C(=O)c3ccccc32)c(C)c1 | ? | -3% | -8% | -2%
CCOC(=O)C1=C(C)NC2=C(C1c1ccc([N+](=O)[O-])cc1)S(=O)(=O)c1ccccc12 (stereo not drawn) | 10µM* | -7% | -18% | 0%
O=C(NCc1ccc(F)cc1)C1CCCN(c2cnccn2)C1 (stereo not drawn) | 5% | -5% | 14% | 0%
COc1ccc(NC(=O)c2oc3ccccc3c2NC(=O)c2ccc3c(c2)OCO3)cc1 | 9.2µM* | -25% | ? | 2%
CCOc1ccccc1C(=O)Nc1cc2c(cc1N1CCCCC1)n(C)c(=O)n2C | · | ? | 23µM* | 4%
CCOC(=O)c1c(C)[nH]c(C(=O)OCC(=O)N2CCN(S(=O)(=O)c3ccccc3)CC2)c1C | ? | 10% | ? | 0%
COc1ccc2c(c1)-c1c(sn(-c3ccccc3)c1=S)C(C)(C)N2 | -4% | -5% | -6% | 5%
O=C(CNc1cccc2ccccc12)N/N=C/C=C/c1ccco1 | 4% | 13% | 13% | ?
CCC(CC)NC(=O)c1cc(S(=O)(=O)N2CCCCC2)ccc1N1CCOCC1 | ? | 1% | 10% | 0%
CCC(=O)N1c2ccc(S(=O)(=O)N3CCN(c4cc(C)ccc4C)CC3)cc2CC1C (stereo not drawn) | -8% | 6% | 16µM* | -1%
Cc1ccc2c(CN3CCN(S(=O)(=O)c4ccc5c(c4)OCCO5)CC3)cc(=O)oc2c1C | 15µM* | -19% | 16µM* | 1%
Clc1cccc(C[n+]2cc(-c3ccccc3)n3c2CCC3)c1 | -8% | 0% | -26% | 0%
CCc1ccc(-n2nc(C)c3c(C(=O)N4CCN(c5ccccc5)CC4)cc(C)nc32)cc1 | · | 0% | 18µM* | 4%
SMILES | ELG1 repair inh | A549 tox | Nrf2 inh | Nrf2 ARE act
COc1cc(NC(=O)Cn2nc(C(F)(F)F)c(Br)c2C)cc([N+](=O)[O-])c1 | 18µM* | ? | 23µM* | 4%
O=S(=O)(c1cccc(S(=O)(=O)N2CCCC2)c1)c1cccc(S(=O)(=O)N2CCCC2)c1 | 21µM* | -24% | · | 0%
CCCCCCSc1ccc([C@H]2N[C@@](C)(C(=O)OC)[C@H]3C(=O)N(C)C(=O)[C@@H]23)cc1 | ? | 0% | 26µM* | -1%
CN1CCN(C(=O)C2CCCN(S(=O)(=O)c3ccccc3)C2)CC1 (stereo not drawn) | ? | 4% | 21% | -1%
COc1ccc(/C(C)=N/NC(=O)CNC(=O)/C=C\c2ccccc2)c(OC)c1 | 16% | 0% | -5% | 0%
O=[N+]([O-])c1ccccc1N/N=C/c1c[nH]c2ccccc12 | ? | -27% | ? | 3.5µM*
CCOc1ccc(N2C(=O)c3[nH]nc(-c4ccc(OC)cc4)c3C2c2cccs2)cc1 (stereo not drawn) | · | ? | 23µM* | -1%
Oc1ccccc1-c1cc(-c2ccc(F)cc2)n[nH]1 | ? | 1% | ? | ?
Cc1ccc(C)c(Cn2c(SCC(=O)NCc3ccccc3)nc3ccccc32)c1 | · | -25% | · | 0%
COc1ccc(C(=O)Nc2ccccc2C(=O)NC(Cc2ccc(O)cc2)C(=O)NNC(=O)c2ccc(C)cc2)cc1 (stereo not drawn) | 8.2µM* | ? | 4% | 3%
CCCCCn1c(CN2CCN(Cc3ccccc3)CC2)nc2c1c(=O)n(C)c(=O)n2C | 21µM* | · | 7% | 0%
Nc1nc(CN2CCN(c3ccccc3F)CC2)nc(Nc2ccc3c(c2)OCCO3)n1 | 23µM* | 5% | -3% | 4%
O=C(O)CSc1cc(NS(=O)(=O)c2cccc([N+](=O)[O-])c2)c2ccccc2c1O | 23µM* | ? | ? | -3%
Cc1cccc(C(=O)Nc2ccc(C(=O)OCc3cc(=O)n4c(C)csc4n3)cc2)c1 | · | ? | · | 0%
O=c1c2cc(Br)ccc2nc(-c2ccc([N+](=O)[O-])cc2)n1O | ? | -1% | 0% | 0%
Cc1ccccc1C(=O)N1CCCC(CCC(=O)N2CCN(c3ccccn3)CC2)C1 (stereo not drawn) | -17% | -10% | 23µM* | 1%
COCCn1c(N/N=C(C)/C=C/c2ccccc2)nc2c1c(=O)[nH]c(=O)n2C | 4.6µM* | · | · | ·
Cc1nc(NCc2ccco2)c2c(C)c(C)sc2n1 | 9.2µM* | ? | · | -1%
CCN1CCN(c2nc(N)c([N+](=O)[O-])c(Nc3ccc(C)c(C)c3)n2)CC1 | -13% | 2% | 16% | 0%
O=C(Nc1ccc2c(c1)OCO2)c1cc(-c2cccnc2)nc2ccccc12 | -11% | -1% | ? | 0%
Cc1ccc(CNc2ncnc3cc(Cl)ccc23)cc1 | ? | -5% | 21µM* | 24%
Cc1sc(NC(=O)c2ccco2)nc1-c1ccc2c(c1)CC(C)N2C(=O)C1CC1 (stereo not drawn) | 15µM* | ? | · | 0%
CNC(=O)COC(=O)c1c2c(nc3ccccc13)CCC2 | -7% | 6% | 5% | 0%
O=C(CCC(=O)OCC(F)(F)C(F)F)Nc1ccc(Cl)cc1 | -9% | · | 1% | 0%
CN=c1sc2c(n1C)C(=O)c1ccccc1C2=O | · | ? | 21µM* | 6%
